Experiments:
Type in all cases: functional
Plasmodium falciparum [1] = experiment: GSK_TCMDC: Inhibition of Plasmodium falciparum 3D7 in whole red blood cells, using parasite LDH activity as an index of growth. Test compounds present at 2uM
Plasmodium falciparum [2] = experiment: GSK_TCMDC: Inhibition of Plasmodium falciparum Dd2 in whole red blood cells, using parasite LDH activity as an index of growth. Test compounds present at 2uM
HepG2 = experiment: GSK_TCMDC: Percent inhibition of human HepG2 cell line. Test compounds present at 10uM.

| Compound | Inhibition (Plasmodium falciparum [1]) | Inhibition (Plasmodium falciparum [2]) | Inhibition (HepG2) |
| --- | --- | --- | --- |
| COc1ccc(OC)c(-c2ccc(O)c(CNCC(C)c3ccccc3)c2)c1 (stereo not drawn) | 98% | 96% | 26% |
| Brc1ccccc1CNc1ccnc(NCCn2ccnc2)n1 | 99% | 33% | 72% |
| FC(F)(F)c1ccc2[nH]c(-c3ccc(-c4ccc(CN5CCN(c6cnccn6)CC5)cc4)s3)nc2c1.O=C(O)C(F)(F)F | 100% | 99% | 23% |
| CN1CCN(c2ccnc3ccc(NC(=O)Nc4ccc(-c5ccncc5)c(C#N)c4)cc23)CC1 | 100% | 99% | 32% |
| Br.CCCCC(NCC)c1ccc(OCCOc2ccc(C(CCCC)NCC)cc2)cc1 (stereo not drawn) | 100% | 99% | 100% |
| Cl.Fc1ccccc1COc1ccc(Nc2ncnc3ccc(-c4nnc(C(F)(F)F)o4)cc23)cc1Cl | 100% | 46% | 7% |
| COc1cccc(-c2ccc3c(-c4cccc(S(C)(=O)=O)c4)cnc(N)c3c2)c1 | 96% | 21% | 45% |
| CCNc1cc(C(=O)N[C@@H](Cc2ccccc2)[C@H](O)CNCc2cc(OC)cc(OC)c2)cc(N2CCCC2=O)c1.Cl | 100% | 75% | 0% |
| O=[N+]([O-])c1ccc(-n2nc(Cc3ccccc3)n(Cc3cccc(F)c3)c2=S)c(C(F)(F)F)c1 | 100% | 100% | 4% |
| Cc1ccc(-c2nc(Nc3ccncc3)c3ccccc3n2)s1 | 95% | 34% | 6% |
| CCc1ccc(NC(=O)c2ccc(CN3CCCN(CCC(C)C)CC3)cc2)cc1.O=C(O)C(F)(F)F | 96% | 25% | 48% |
